From PubChem BioAssay AID584 (National Center for Advancing Translational Sciences (NCATS), 2007)
The campaign covered roughly 71,000 compounds. About 65 (0.09%) were called active. For the sample, actives were picked, then their nearest neighbours and some compounds at random. Unmarked numbers belong to inactive results. Calls come from the whole dose curve; as a rule, active = well fitted curve in the direction sought with a large enough effect; inconclusive = small, poorly fitted or top-dose-only effect; inactive = flat fitted curve, though single readings scatter.

The compounds below were run against Beta-lactamase (Escherichia coli (strain K12)) (UniProt P00811) (assay: Promiscuous and Specific Inhibitors of AmpC Beta-Lactamase (assay with detergent)). Conditions: purified AmpC, nitrocefin hydrolysis with detergent; series mostly up to 28.7 µM; activity change, negative = inhibition: at the top concentration.
Sequence of Beta-lactamase (Escherichia coli (strain K12)) (P00811 whole entry, looked up): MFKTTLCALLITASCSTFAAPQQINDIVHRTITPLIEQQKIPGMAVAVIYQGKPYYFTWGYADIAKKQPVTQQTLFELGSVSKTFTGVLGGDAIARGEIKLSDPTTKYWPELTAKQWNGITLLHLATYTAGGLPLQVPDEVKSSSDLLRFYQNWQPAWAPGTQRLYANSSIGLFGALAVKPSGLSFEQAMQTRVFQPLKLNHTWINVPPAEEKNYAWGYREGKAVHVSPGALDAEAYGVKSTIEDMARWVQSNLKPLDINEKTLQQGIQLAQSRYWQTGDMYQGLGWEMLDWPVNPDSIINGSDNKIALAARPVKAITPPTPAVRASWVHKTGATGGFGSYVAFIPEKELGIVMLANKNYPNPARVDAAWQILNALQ
Experimental: NIH Molecular Libraries Screening Centers Network [MLSCN]
NIH Chemical Genomics Center [NCGC]
PI Name: Shoichet, Brian K.
This aggregation profiling approach exploits the sensitivity of aggregate formation to detergent. Inhibition of b-lactamase is measured in the presence and absence of 0.01% Triton X-100. This particular assay had the prescence of 0.01% Triton X-100. See Pubchem assay "Promiscuous and Specific Inhibitors of AmpC Beta-Lactamase (assay without detergent)" for related screen. Compounds that inhibit only in the absence of detergent are considered likely promiscuous aggregators.
A screen of 1,030 compounds was performed in Brian Shoichet's lab in 96-well format. AmpC activity was measured by following the absorbance at 480 nm. Nitrocefin is a chromogenic substrate: while nitrocefin is yellow (lmax 390 nm), the product of its hydrolysis is red (lmax 486 nm, 17,000 M-1). AmpC beta lactamase was provided by Brian Shoichet and Brian Feng, UCSF.
NCGC Assay Protocol Summary:
20 mM phosphate buffer, pH 7.0
Triton X-100: No Detergent screen: 0.0001%, Detergent screen: 0.01%.
Buffer in columns 3 and 4 as negative control (no enzyme).
5.3 nM AmpC in columns 1, 2, 5-48. Titration of UCSF compound 9 control (from 10 mM, then 1:2) pin-transferred to column 2. Column 1 is neutral (100% activity).
Six uL of reagents were dispensed to 1536-well Greiner black clear bottom plates. Compounds and controls (23 nL) were transferred via Kalypsys PinTool. The plates were incubated for 15 min at room temperature, and then 2 uL of 800 uM solution of nitrocefin was added to start the reaction. The plates were immediately transferred to and read every 20 seconds for 4 min on ViewLux (Perkin-Elmer) High-throughput CCD imager using 480 nm absorbance protocol. During dispense, reagent bottles were kept submerged into 4 deg C water bath.
Keywords: NIH Roadmap, MLSCN, MLI, MLSMR, qHTS, NCGC, AmpC Beta-Lactamase, Aggregation
% is set by controls: 0 for no effect and ±100 for the full control effect; potency is the fitted concentration of half-maximal effect.

| Structure (SMILES) | activity change, negative = inhibition | Potency |
| --- | --- | --- |
| CCS(=O)(=O)n1nc(-c2ccccc2)nc1SCc1ccccc1 | -2.9% | – |
| CC1=CC(=O)C2=C(C)C[C@H](O)[C@@H]3[C@@H](OC(=O)[C@H]3C)[C@H]12 | 0.4% | – |
| CC1CCN(Cc2nc3c(c(=O)n(C)c(=O)n3C)n2CCc2ccccc2)CC1 | 13.7% | – |
| CCn1c(CSc2ncccn2)nnc1SCC(=O)N1c2ccccc2CC1C (stereo not given) | 0.00583% | – |
| Cc1ccc(S(=O)(=O)N2CCC(C(=O)N[C@@H](C)C(=O)NCc3ccccc3)CC2)cc1 | -0.931% | – |
| CCOc1c(N2CCCCC2)c(=O)c1=O | 10.1% | – |
| CCC(=O)c1ccc(OCC(O)CN2C(=O)NC(C)(C)C2=O)cc1 (stereo not given) | 10.9% | – |
| Cc1ccc(-n2nc(-c3ccco3)cc2C(=O)NCc2cccnc2)cc1 | -4.9% | – |
| O=c1[nH]c(=O)n([C@H]2C[C@H](O)[C@H](CO)O2)cc1Br | -1.6% | – |
| CCCn1c(-c2ccc(F)cc2)nc2c(NC3CCN(Cc4ccccc4)C3)nc(C)nc21 (stereo not given) | 13.7% | – |
| CO[C@@H]1/C=C\O[C@]2(C)Oc3c(C)c(O)c4c(O)c(c(CN(C)C)c(O)c4c3C2=O)NC(=O)/C(C)=C\C=C[C@@H](C)[C@@H](O)[C@H](C)[C@@H](O)[C@H](C)[C@H](OC(C)=O)[C@@H]1C | -4.9% [at 5.75 µM] | – |
| COc1ccc(OCC(=O)N2CCN(C(=O)c3cccs3)CC2)cc1 | -6.48% | – |
| CC[C@@](O)(C(=O)O)c1cc2n(c(=O)c1CO)Cc1cc3ccccc3nc1-2 | -3.6% [at 5.75 µM] | – |
| Cc1cc(Br)ccc1NC(=O)C1CCCO1 (stereo not given) | -2.73% | – |
| CC/C(=N\O)C(C)(C)/[N+]([O-])=C/c1ccc(Br)cc1 | -3.57% | – |
| CS(=O)(=O)NCc1ccc(C(=O)NCc2ccccc2)cc1 | -4.11% | – |
| COC(=O)CNS(=O)(=O)c1ccc(Cc2ccc(S(=O)(=O)NCC(=O)OC)cc2)cc1 | 11.4% | – |
| COC(=O)c1nc(NC(=O)c2ccc(Cl)cc2)n[nH]1 | 1.67% | – |
| Cc1ccc2cc3cc(C(=O)N4CCCCCC4)oc3nc2c1 | -1.31% | – |
| CC(C)(C)NC(=O)C(c1ccncc1)N(C(=O)CNC(=O)c1ccco1)c1ccc2c(c1)OCO2 (stereo not given) | -3.56% | – |
| CCOC(=O)c1ccc(N2C(=O)CC(N3CC(C)OC(C)C3)C2=O)cc1 (stereo not given) | -3.59% | – |
| COCCCNC(=O)c1ccc(CNS(=O)(=O)c2ccc(NC(C)=O)cc2)cc1 | 0.576% | – |
| O=C(O)Cc1ccc(-c2ccccc2)cc1 | 1% [at 12.8 µM] | – |
| CC(C)(C)C(=O)CCN1C(=O)C2(OCCO2)c2ccccc21 | -1.15% | – |

| Structure (SMILES) | activity change, negative = inhibition | Potency |
| --- | --- | --- |
| Cc1cccc(N2CCN(C(c3ccccc3)c3nnnn3CC3CCCO3)CC2)c1C (stereo not given) | -2.94% | – |
| COc1ccc(-c2nc3cnc(N(C)C)nc3n(Cc3cccs3)c2=O)cc1 | -2.8% | – |
| CCOc1ccc(OCC)c(NC(=O)CSc2nnc(Cn3cnc4ccccc43)n2C)c1 | -2.84% | – |
| CC(C)c1cc(C(=O)O)on1 | -6.27% | – |
| O=C(NC12CC3CC(CC(C3)C1)C2)N1CCCC(CO)C1 (stereo not given) | -4.1% | – |
| COc1ccc(C(=O)Nc2c(N)nc(SCC(=O)N3CCC(C)CC3)[nH]c2=O)cc1OC | 6.59% | – |
| CCCC(=O)C1=C(N(C)c2ccccc2)CC(C)(C)C(C(=O)OC)C1=O (stereo not given) | -2.7% | – |
| Clc1ccc(Nc2nc(-c3cccs3)cs2)nc1 | -2.26% | – |
| COc1cccc(NC(=O)c2ccccc2SC)c1 | -2.07% | – |
| CCC(=O)Nc1ccc2c(c1)nc(CCN1CCN(C)CC1)n2C | -3.74% | – |
| O=C(O)CSCNC(=O)CC12CC3CC(CC(C3)C1)C2 | -1.26% | – |
| CCCn1c(SCC(N)=O)nnc1C(C)C | -2.16% | – |
| CCn1c(-c2cc(OC)ccc2OC)csc1=Nc1c(C)n(C)n(-c2ccccc2)c1=O | -1.83% | – |
| COc1cccc2sc(Nc3nc(C)c(C(C)=O)s3)nc12 | -2.42% | – |
| O=C(c1ccco1)N1CCC[C@@]2(CCN(Cc3nccs3)C2)C1 | -4.4% | – |
| COc1ccc(OC)c(C2N(c3ccccn3)C(=O)C3CCCN32)c1 (stereo not given) | -2.28% | – |
| CCOC(=O)c1sc(=S)n2c1[nH]c(=O)c1ccc(C(=O)OC)cc12 | inactive | – |
| Cc1ccc(S(=O)(=O)N2CCOCC2)cc1C(=O)NCc1ccc(F)cc1 | inactive | – |
| CCOC(=O)C1C(=O)C=C(c2ccc(OC)cc2)CC1c1ccco1 (stereo not given) | -3.67% | – |
| COc1ccccc1-n1nnnc1S(=O)(=O)Cc1ccc(Cl)cc1 | 1.38% | – |
| CC(=O)NC(Cc1ccc(F)cc1)C(=O)O (stereo not given) | 1.35% | – |
| O=C(c1cccc(S(=O)(=O)N2CCOCC2)c1)N1CCOCC1 | 7.65% | – |
| Cc1ccc(C)n1-c1ccncc1 | -1.08% | – |
| CCn1c(NCCc2ccc(OC)c(OC)c2)nc2c1c(=O)n(C)c(=O)n2C | -1.87% | – |

| Structure (SMILES) | activity change, negative = inhibition | Potency |
| --- | --- | --- |
| NCC[Se][Se]CCN | -3% [at 5.75 µM] | – |
| Clc1ccc(CSc2nnc([C@@H]3CCCN3)o2)cc1 | -2.42% | – |
| O=C(Oc1cccnc1)c1cc2ccccc2oc1=O | – | 10 µM (active) |
| c1ccc(Nc2n[nH]nc2-c2ccccc2)cc1 | -5.69% | – |
| O=C(CN1C(=O)CCC1=O)Nc1ccc(S(=O)(=O)N2CCOCC2)cc1 | -0.675% | – |
| O/N=C1\CC2(Cc3nonc31)OCCO2 | -0.261% | – |
| Fc1ccccc1CCNc1nnnn1-c1ccccc1 | -2.77% | – |
| c1nnc2c3c4c(sc3ncn12)CCC4 | 2.4% | – |
| NC(=S)c1ccc(C(N)=S)o1 | -5.48% | – |
| Cn1c(=O)c(-c2ccccc2)nc2cnc(N3CCNCC3)nc21 | -2.9% | – |
| COc1ccc(CCN2CNc3c(c(=O)n(C)c(=O)n3C)C2)cc1OC | -3.65% | – |
| CC(C)Cc1ccc(S(=O)(=O)N2CCN(C(=O)c3ccco3)CC2)cc1 | -7.76% | – |
| CCOC(=O)c1ccc(N2C(=O)CC(N3CCC(C(=O)OCC)CC3)C2=O)cc1 (stereo not given) | 6.93% | – |
| CC(C)CSC[C@@H]1O[C@H](n2cnc3c(N)nccc32)[C@H](O)[C@@H]1O | -4% [at 5.75 µM] | – |
| C=CCOc1ccc(C2/C(=C(\O)c3c(C)[nH]c(C(=O)OC)c3C)C(=O)C(=O)N2CCN(C)C)cc1 (stereo not given) | -1.73% | – |
| CCOc1ccc2nc(NCCNS(=O)(=O)c3ccccc3)c(C#N)cc2c1 | 7.14% | – |
| O=C1CCc2cc(S(=O)(=O)N3CCC(C(=O)NCc4ccccc4Cl)CC3)ccc2N1 | 11.6% | – |
| Cc1ccc(N2C(=O)c3oc4ccccc4c(=O)c3C2c2cccnc2)nc1 (stereo not given) | 12.4% | – |
| CCOC(=O)C(C(=O)OCC)C(C#N)c1ccccc1 (stereo not given) | 14.3% | – |
| O=C(NCc1ccccn1)c1cc2ccccc2oc1=O | -3.08% | – |
| CCN(CC(=O)NC(C)C)C(=O)CCNC(=O)c1ccc(Cl)cc1 | -4.89% | – |
| N#Cc1c2c(c(N3CCN(CCO)CC3)n3c1nc1ccccc13)CCCC2 | -1.69% | – |
